GSH bead fluor – GSH bead compound fluorescence profile; AID 1776; fluorescence (KMESF) at 10 µM; actives 0.25% (n = 190,000); GSH beads flow cytometry, compound fluorescence 488/530 nm; active compounds read high; in the data active means fluorescence above about 89;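 further: glutathione beads carrying GST-tagged Bcl family fusion proteins plus one bare bead set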
RGS8-Gao – human RGS8-Galphao interaction regulation; response (percent of control binding), % at 10 µM; P09471; multiplexed bead flow cytometry, RGS8-Galphao binding; actives lie on both sides; actives 0.34% (n = 220,000); in the data active means response below about 60% or above about 140%; inactive means in between;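 further: Galphao activated as the GDP aluminium fluoride complex binding bead-coupled RGS8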
Target sequence (P09471 whole entry, looked up): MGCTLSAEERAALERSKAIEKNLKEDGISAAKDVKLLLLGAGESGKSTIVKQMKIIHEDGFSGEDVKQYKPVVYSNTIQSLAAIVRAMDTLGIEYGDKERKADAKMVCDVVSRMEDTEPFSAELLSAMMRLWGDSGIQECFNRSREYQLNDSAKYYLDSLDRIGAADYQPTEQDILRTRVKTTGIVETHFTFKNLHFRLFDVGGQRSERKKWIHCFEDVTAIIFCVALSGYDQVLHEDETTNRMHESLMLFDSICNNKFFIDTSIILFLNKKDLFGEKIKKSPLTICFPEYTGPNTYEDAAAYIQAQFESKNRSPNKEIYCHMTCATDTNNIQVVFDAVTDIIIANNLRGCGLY
RGS4-Gao reg – human RGS4-Galphao interaction regulation; Multiplexed bead flow cytometry, RGS4-Galphao binding; actives lie on both sides; actives 0.33% (n = 220,000); P09471; binding response (% of control), % at 10 µM; in the data active means binding response below about 49% or above about 150%; inactive means in between;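 further: fluorescent Galphao activated with aluminum fluoride binding bead-coupled RGS4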
RGS7-Gao – modulates binding of RGS7 to human Galphao | P09471 | binding response (% of control), % at 10 µM | AID 1439 | actives 0.35% (n = 220,000) | Multiplexed bead flow cytometry; actives lie on both sides; in the data active means binding response below about 49% or above about 150%; inconclusive means no clear call, values can overlap the other calls; inactive means in between;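 further: fluorescent Galphao held in activated GDP-AlF4 state binding bead-coupled RGS7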
Avidin fluor – compound fluoresces at 488/530 nm on avidin beads | compound fluorescence 488/530 nm, flow cytometry; active compounds read high | fluorescence (KMESF) at 10 µM | actives 0.38% (n = 220,000); in the data active means fluorescence above about 47
RGS16-Gao – modulates binding between human RGS16 and Galphao; AID 1441; O15492+P09471; actives 0.38% (n = 220,000); binding response (% of control), % at 10 µM; bead-based flow cytometry RGS16-Galphao binding, fluorescence; actives lie on both sides;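 further: Galphao activated by GDP with aluminum fluoride before binding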
RGS4-Gao HTS – RGS4-Galphao interaction regulator (human) | shares compounds with RGS16-Gao | multiplexed bead flow cytometry, RGS–Galpha-o binding | RGS4–Galpha-o binding response, % at 10 µM | actives 99% (n = 1,600) | AID 1504;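 further: fluorescently labeled Galpha-o bound to GDP with aluminium fluoride binding biotinylated RGS beads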
Biotin-avidin – counter-screen: compounds disrupting biotin binding to avidin beads | shares compounds with RGS16-Gao | streptavidin beads, fluorescein-biotin binding, flow cytometry | inhibition, % at 10 µM | 1,700 tested, under 10 active;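 active means inhibition above 50%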;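 further: median green fluorescence of gated singlet beads compared with DMSO control wells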
RGS8-Gao single – RGS8-Galphao interaction regulation, single point confirmation; shares compounds with RGS16-Gao; bead-based flow cytometry RGS8-Galphao binding, fluorescence; actives lie on both sides; binding response (% of control), % at 10 µM; actives 3% (n = 1,700); AID 1836; in the data active means binding response below about 72% or above about 130%; inactive means in between;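 further: Galphao activated as GDP AlF4 complex before binding bead RGS8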
RGS7-Gao single – confirmation of regulators of human RGS7-Galphao interaction; shares compounds with RGS16-Gao; bead-based flow cytometry RGS7-Galphao binding; actives lie on both sides; response (percent of control binding), % at 10 µM; actives 7.8% (n = 1,700); in the data active means response below about 75% or above about 130%; inactive means in between;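 further: fluorescent Galphao activated with GDP and aluminum fluoride binding bead-coupled RGS7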
RGS16-Gao single – confirmation of regulators of human RGS16-Galphao interaction; actives 4% (n = 1,700); shares compounds with RGS16-Gao; bead-based flow cytometry, RGS16-Galphao binding; actives lie on both sides; AID 1838; response (% of control binding), % at 10 µM; in the data active means response below about 74% or above about 130%; inactive means in between;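 further: Galphao activated as the GDP aluminium fluoride complex binding bead-coupled RGS16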
RGS4-Gao confirm – confirmation of regulators of human RGS4-Galphao interaction; shares compounds with RGS16-Gao; RGS4-Galphao binding, multiplexed bead flow cytometry; actives lie on both sides; binding response (% of control), % at 10 µM; actives 4% (n = 1,700); AID 1840; in the data active means binding response below about 74% or above about 130%; inactive means in between
RGS19-Gao conf – confirmation of regulators of human RGS19-Galphao interaction; shares compounds with RGS16-Gao; bead-based flow cytometry RGS19-Galphao binding; actives lie on both sides; response (percent of control binding), % at 10 µM; actives 5% (n = 1,700); AID 1841; in the data active means response below about 50% or above about 160%; inactive means in between
Target sequence (P09471 whole entry, looked up): as above
Target sequence (P49795 whole entry, looked up): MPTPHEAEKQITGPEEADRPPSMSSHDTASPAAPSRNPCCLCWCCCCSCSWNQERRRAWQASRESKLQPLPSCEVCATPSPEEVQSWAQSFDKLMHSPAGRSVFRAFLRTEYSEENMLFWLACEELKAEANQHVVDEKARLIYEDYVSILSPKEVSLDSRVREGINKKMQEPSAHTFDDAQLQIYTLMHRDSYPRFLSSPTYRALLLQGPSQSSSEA
Each line names hits and unclear results; the compound was inactive in the other large screens (follow-up assays come after a bar, where shown); [ ] = dose if it differs, or a comment. The list is not random: actives were taken first. Their share in the collection is about 1.2%. Unless noted, how the calls were made is not given here.

Cc1ccc(C(C)C)cc1OCCCCN1CCCC1	none
NC(=O)SC/C(=N\S(=O)(=O)c1ccccc1)Nc1ccccc1	RGS4-Gao reg 350[activator], RGS7-Gao 268[activator], Avidin fluor 189, RGS16-Gao 418[activator] | Biotin-avidin inactive | RGS8-Gao single inactive | RGS7-Gao single inactive | RGS16-Gao single inactive | RGS4-Gao confirm inactive | RGS19-Gao conf inactive
COc1cc(C)ccc1OCCOCCOc1ccccc1[N+](=O)[O-]	none
CCN(C(=O)CSc1cc(C)c2ccccc2n1)C1CCS(=O)(=O)C1 (stereo not given)	RGS8-Gao 13.0, RGS4-Gao reg 13.9, RGS7-Gao 12.4, RGS16-Gao 8.0 | Biotin-avidin inactive | RGS8-Gao single inactive | RGS7-Gao single inactive | RGS16-Gao single inactive | RGS4-Gao confirm inactive | RGS19-Gao conf inactive
CC(=O)c1sc2nc(-c3cccs3)cc(C(F)(F)F)c2c1N	none
O=C(CN(Cc1ccccc1)S(=O)(=O)c1ccc2c(c1)OCCO2)Nc1ccc2c(c1)OCCO2	RGS4-Gao reg 184.4[activator], RGS7-Gao 261.0[activator], Avidin fluor 95 | Biotin-avidin inactive | RGS8-Gao single inactive | RGS7-Gao single inactive | RGS16-Gao single inactive | RGS4-Gao confirm inactive | RGS19-Gao conf inactive
CS(=O)(=O)Nc1ccc(C(=O)NCCC2=CCCCC2)cc1	none (no result: RGS8-Gao, RGS4-Gao reg, RGS7-Gao, Avidin fluor, RGS16-Gao) | Biotin-avidin inactive | RGS8-Gao single inactive | RGS7-Gao single inactive | RGS16-Gao single inactive | RGS4-Gao confirm inactive | RGS19-Gao conf inactive
CCOC(=O)C1(CCOC)CCN(C2C3CC4CC(C3)CC2C4)CC1 (stereo not given)	none
CC(NC(=O)C1c2ccccc2Oc2ccccc21)C1CCCO1 (stereo not given)	RGS7-Gao inconclusive
OC12CCCCC1C(c1ccc3c(c1)OCO3)N(Cc1ccc(F)cc1)CC2 (stereo not given)	none
CCOC(=O)C1=C(C)C(c2ccccc2)NC(=S)N1 (stereo not given)	none
Cc1cc2c3c(ccc(C)c3n1)N=CN2c1ccccc1	none (no result: RGS8-Gao, RGS4-Gao reg, RGS7-Gao, Avidin fluor, RGS16-Gao) | Biotin-avidin inactive | RGS8-Gao single inactive | RGS7-Gao single inactive | RGS16-Gao single inactive | RGS4-Gao confirm inactive | RGS19-Gao conf inactive
OCCN1CCN(c2cc(C(F)(F)F)nc3c(F)cccc23)CC1	RGS8-Gao 10.8, RGS4-Gao reg -9.0, RGS7-Gao inconclusive, RGS16-Gao -6.6 (no result: GSH bead fluor) | Biotin-avidin inactive | RGS8-Gao single inactive | RGS7-Gao single inactive | RGS16-Gao single inactive | RGS4-Gao confirm inactive | RGS19-Gao conf inactive
CC(=O)N1CCN(c2ccc([N+](=O)[O-])c(-n3nc(C)cc3C)c2)CC1	RGS8-Gao 59.8 | RGS4-Gao HTS 78.8 | Biotin-avidin inactive | RGS8-Gao single inactive | RGS7-Gao single inactive | RGS16-Gao single inactive | RGS4-Gao confirm inactive | RGS19-Gao conf inactive
COc1ccc(NC(=S)N2CCN(C(c3ccccc3)c3ccccc3)CC2)cc1OC	RGS16-Gao 185[activator] | RGS4-Gao HTS 105 | Biotin-avidin inactive | RGS8-Gao single inactive | RGS7-Gao single inactive | RGS16-Gao single inactive | RGS4-Gao confirm inactive | RGS19-Gao conf inactive
OCCC1CN(Cc2cccc3c2OCO3)CCN1C1CCCC1 (stereo not given)	none
O=C(Nc1cccc2ncccc12)c1cccnc1	none (no result: RGS8-Gao, RGS4-Gao reg, RGS7-Gao, Avidin fluor, RGS16-Gao) | Biotin-avidin inactive | RGS8-Gao single inactive | RGS7-Gao single inactive | RGS16-Gao single inactive | RGS4-Gao confirm inactive | RGS19-Gao conf inactive
O=C(Nc1cccc2ncccc12)c1ccc(Br)c([N+](=O)[O-])c1	RGS8-Gao 150[activator] | RGS4-Gao HTS 120 | Biotin-avidin inactive | RGS8-Gao single inactive | RGS7-Gao single inactive | RGS16-Gao single inactive | RGS4-Gao confirm inactive | RGS19-Gao conf inactive
OC(CNCCC1C=Nc2ccccc21)Cn1c2ccc(Cl)cc2c2cc(Cl)ccc21 (stereo not given)	none
Cc1ccc(S(=O)(=O)N/N=C/c2c(C)nn(-c3ccccc3)c2C)cc1	none
COC(=O)c1ccc(NC(=O)CO/N=C2\CCCc3nonc32)cc1	none
COc1ccc(OC)c(/C=C2\SC(=S)N(Cc3cccnc3)C2=O)c1	RGS16-Gao 14 | RGS4-Gao HTS 89 | Biotin-avidin inactive | RGS8-Gao single inactive | RGS7-Gao single inactive | RGS16-Gao single inactive | RGS4-Gao confirm inactive | RGS19-Gao conf inactive
O=C(CN1CCN(c2ncccn2)CC1)N1CCCC1	none
CC(=O)N1C(Nc2ccc(Cl)cc2)CCN1c1ccccc1 (stereo not given)	none (no result: RGS8-Gao, RGS4-Gao reg, RGS7-Gao, Avidin fluor, RGS16-Gao) | Biotin-avidin inactive | RGS8-Gao single inactive | RGS7-Gao single inactive | RGS16-Gao single inactive | RGS4-Gao confirm inactive | RGS19-Gao conf inactive
CC1(C)NC(=O)N(CC(=O)Nc2nc(-c3ccc(F)cc3)cs2)C1=O	RGS7-Gao 215.6[activator], Avidin fluor 195 | RGS4-Gao HTS 133.1 | Biotin-avidin inactive | RGS8-Gao single inactive | RGS7-Gao single 69.3 | RGS16-Gao single inactive | RGS4-Gao confirm inactive | RGS19-Gao conf 48.8
COCCN(CCOC)C(=O)COC(=O)c1cc([N+](=O)[O-])ccc1Cl	RGS7-Gao inconclusive (no result: GSH bead fluor)
CCOc1ccccc1/C=N/NC(=O)c1cccc(S(=O)(=O)N(CC)CC)c1	none
CC(=O)NC(Cc1ccc(O)cc1)C(=O)NN (stereo not given)	RGS7-Gao inconclusive
CCOC(=O)CCCc1c[nH]c2ccccc12	none
COc1cccc(C(=O)NCCOc2cc(C)cc(C)c2)c1	none | Biotin-avidin inactive | RGS8-Gao single inactive | RGS7-Gao single inactive | RGS16-Gao single inactive | RGS4-Gao confirm inactive | RGS19-Gao conf inactive
Oc1ccccc1Nc1nc(NCC2CCCO2)c2ccccc2n1 (stereo not given)	RGS7-Gao 41.0 | RGS4-Gao HTS 95.6 | Biotin-avidin inactive | RGS8-Gao single inactive | RGS7-Gao single inactive | RGS16-Gao single inactive | RGS4-Gao confirm inactive | RGS19-Gao conf inactive
O=C(NCC1CC1)NC(=O)c1c(F)cccc1Cl	RGS8-Gao 42, RGS4-Gao reg 5.7, RGS7-Gao inconclusive, RGS16-Gao 9.3 (no result: GSH bead fluor) | Biotin-avidin inactive | RGS8-Gao single inactive | RGS7-Gao single inactive | RGS16-Gao single inactive | RGS4-Gao confirm inactive | RGS19-Gao conf inactive
